PfM18AAP inh-1: PfM18AAP inhibitors, malaria aminopeptidase, primary screen, biochemical, QFRET, recombinant enzyme. 1.2% of 290,000 active. inhibition, % at 7.35 µM. AID 1822, 2009. H-Glu-NHMec fluorogenic cleavage. M18 aspartyl aminopeptidase (Plasmodium falciparum 3D7);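 active = inhibition above the campaign mean inhibition over all tested compounds plus 3 SD, cut at about 28% in these data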;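 also: 0% = plate median of test compound wells and 100% = 2 mM ZnCl2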
pPAFAH FP inh: pPAFAH enzyme inhibitors, primary screen, biochemical, fluorescence polarization, human; AID 463082, 2010; recombinant pPAFAH, FP-rhodamine probe fluorescence polarization; inhibition, % at 3.39 µM; 1.5% of 330,000 active;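 active = inhibition above the mean inhibition across the screen plus 3 SD, cut at about 25% in these data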;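 also: inhibitors block binding of the rhodamine activity-based probe so polarization drops; 0% = enzyme with DMSO and 100% = wells lacking pPAFAH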
Target sequence (Q13093 whole entry, looked up): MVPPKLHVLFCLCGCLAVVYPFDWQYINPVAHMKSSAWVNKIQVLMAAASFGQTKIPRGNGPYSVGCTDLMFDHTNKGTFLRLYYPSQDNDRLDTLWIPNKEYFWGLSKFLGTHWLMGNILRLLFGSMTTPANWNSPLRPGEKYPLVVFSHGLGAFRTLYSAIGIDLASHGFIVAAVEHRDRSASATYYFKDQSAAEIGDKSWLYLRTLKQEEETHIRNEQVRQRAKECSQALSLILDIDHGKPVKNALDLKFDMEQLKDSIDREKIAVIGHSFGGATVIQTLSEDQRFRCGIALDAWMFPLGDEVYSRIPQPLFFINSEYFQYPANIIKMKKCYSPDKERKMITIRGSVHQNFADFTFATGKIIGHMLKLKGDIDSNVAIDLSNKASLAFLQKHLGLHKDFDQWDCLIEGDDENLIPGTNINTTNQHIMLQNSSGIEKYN
Pemphigus Ab inh: inhibitors of pemphigus antibody binding to DSG3, primary screen, biochemical, bead-based, flow cytometry, scFv-GFP. binding (percent of control), % at 10 µM. 0.48% of 310,000 active. DSG3-coupled beads, scFv-anti-DSG3-GFP binding; hits give low values. AID 588358, 2011;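 active = binding more than 3 SD below its plate's average and above zero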;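 also: hits lower antibody fragment binding to DSG3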
PAFAH1B3 inh: PAFAH1B3 enzyme inhibitors, primary screen, biochemical, fluorescence polarization, human. Platelet-activating factor acetylhydrolase IB subunit alpha1 (Homo sapiens), Q15102. recombinant PAFAH1B3, FP-rhodamine probe. inhibition, % at 3.39 µM. 0.28% of 340,000 active;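 active = inhibition above the screen-wide average of all tested compounds plus 3 SD, cut at about 25% in these data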;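 also: 0% = enzyme with DMSO only and 100% = wells lacking PAFAH1B3 protein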
Target sequence (Q15102 whole entry, looked up): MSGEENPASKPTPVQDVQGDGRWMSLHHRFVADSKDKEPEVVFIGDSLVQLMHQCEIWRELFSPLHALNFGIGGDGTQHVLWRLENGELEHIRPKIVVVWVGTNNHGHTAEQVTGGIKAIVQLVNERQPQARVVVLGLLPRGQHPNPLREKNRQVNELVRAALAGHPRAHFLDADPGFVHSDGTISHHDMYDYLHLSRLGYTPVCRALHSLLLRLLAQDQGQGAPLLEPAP
PAFAH2 FP inh: PAFAH2 enzyme inhibitors, primary screen, biochemical, fluorescence polarization, human | Platelet-activating factor acetylhydrolase 2, cytoplasmic (Homo sapiens), Q99487 | recombinant PAFAH2, FP-rhodamine activity probe | inhibition, % at 3.39 µM | 0.99% of 340,000 active;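 active = inhibition above the mean over all tested compounds plus 3 SD, cut at about 30% in these data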;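 also: inhibitors block probe labeling of enzyme so polarization drops; 0% = enzyme with DMSO and 100% = wells lacking PAFAH2 protein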
PAFAH1B2 FP inh: PAFAH1B2 enzyme inhibitors, primary screen, biochemical, fluorescence polarization, human; Platelet-activating factor acetylhydrolase IB subunit alpha2 (Homo sapiens), P68402; recombinant PAFAH1B2, FP-rhodamine activity probe; inhibition, % at 3.39 µM; 1.2% of 340,000 active;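 active = inhibition above the mean of all tested compounds plus 3 SD, cut at about 24% in these data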;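 also: 0% = enzyme with DMSO and 100% = wells lacking PAFAH1B2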
PfM18AAP inh-2: PfM18AAP inhibitors, malaria aminopeptidase, confirmation, biochemical, QFRET, recombinant enzyme, triplicate; shares compounds with PfM18AAP inh-1; H-Glu-NHMec fluorogenic cleavage; inhibition, % at 7.35 µM; 28% of 2,400 active;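 active = mean inhibition over replicate wells above the hit cutoff set for the earlier primary screen, cut at about 29% in these data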;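 also: 0% = median of test compound wells and 100% = 2 mM ZnCl2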
CTSL1 confirm: cathepsin L1 inhibitors, retest, confirmation, counter-screen for PFM18AAP inhibitor project, biochemical, QFRET, triplicate; purified cathepsin L1, Z-Leu-Arg-MCA fluorescence; 2,400 tested, under 10 active; inhibition, % at 5.96 µM; AID 2178, 2009; shares compounds with PfM18AAP inh-1;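 active = average inhibition across replicates above the hit cutoff set in the earlier primary screen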;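 also: 0% = median of test compound wells and 100% = Z-Phe-Ala-diazomethylketone 1 µM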
Active calls of the source: *; · = no result given. In the library only some 3.8% were active in any assay of this set; here they are far more common.

SMILES | PfM18AAP inh-1 | pPAFAH FP inh | Pemphigus Ab inh | PAFAH1B3 inh | PAFAH2 FP inh | PAFAH1B2 FP inh | PfM18AAP inh-2 | CTSL1 confirm
Oc1ccc(/C=N/N2CCCCC2)cc1O | 65.6* | 18.8 | 97.3 | 4.5 | 13.6 | 3.7 | 32.0* | -2.1
COc1ccc(C2Nc3cccc4cccc(c34)N2)cc1Br | 35.4* | 10.5 | 105.6 | 16.4 | -8.3 | 8.4 | -13.3 | -2.4
COc1ccc(C2CC(=O)N3CN(c4ccc(C)c(Cl)c4)CSC3=C2C#N)cc1OC (configuration not stated) | 34.6* | -0.7 | 93.8 | 4.8 | 3.2 | 6.2 | -3.6 | -1.7
COc1c(O)c(O)c2oc(-c3ccccc3)cc(=O)c2c1OC | 33.1* | 18.6 | 102.7 | 10.9 | 0.1 | 3.6 | 12.1 | 3.0
COCCCNC(=S)NNC(=O)c1ccoc1C | 32.9* | -0.4 | 126.7 | 5.9 | -5.3 | -4.7 | -7.7 | -1.0
COc1cc(/C=N/NC(=O)Cc2csc(N3CCOCC3)n2)cc(OC)c1O | 31.7* | -3.4 | 95.5 | 6.8 | 5.5 | 6.9 | -36.7 | 0.0
COc1cc2c(cc1OC)C(c1cc3cccc(C)c3[nH]c1=O)N(C(=O)c1ccco1)CC2 (configuration not stated) | 48.4* | 5.9 | 93.6 | 2.2 | -0.9 | 4.7 | -36.3 | -2.7
COc1ccc(NC(=O)C(Cl)=C(Cl)Cl)cn1 | 0.1 | · | 98.5 | 4.8 | -4.1 | 1.4 | · | ·
NS(=O)(=O)c1ccc(NC(=S)N2CCC(Cc3ccccc3)CC2)cc1 | 36.8* | 1.6 | 92.8 | 6.4 | 5.8 | 2.0 | -19.1 | -4.0
CCOC(=O)c1sc(N2C(=O)C(O)=C(C(=O)c3ccco3)C2c2ccco2)nc1C (configuration not stated) | 32.0* | -0.2 | 94.3 | 4.2 | 0.7 | 0.7 | -43.4 | -1.7
O=c1c2ccccc2nc2n1CCC2 | 45.5* | 0.5 | 114.7 | -0.8 | 7.3 | 2.4 | 17.3 | -10.0
CCOC(=O)c1ccc(N2CSC3=C(C#N)C(c4cccs4)CC(=O)N3C2)cc1 (configuration not stated) | 31.9* | 8.1 | 104.1 | 2.3 | -1.2 | 9.7 | -8.0 | 5.7
COc1ccc(CCNC(=O)COC(=O)/C=C/c2ccc(OCC#N)c(OC)c2)cc1 | -0.3 | -1.7 | 86.7 | 12.2 | -1.4 | 0.9 | · | ·
Cc1noc(C)c1C(=O)NNc1ccc(C(C)C)cc1 | 13.6 | -2.5 | 92.8 | -0.2 | 6.5 | 5.8 | · | ·
O=C(O)c1ccc(/C=N/Nc2ncc(C(F)(F)F)cc2Cl)cc1 | 48.0* | 1.0 | 99.7 | 2.4 | -2.0 | 3.2 | -24.9 | 6.9
COc1ccc(NC(=O)Nc2ccc3c(c2)C(=O)N([C@H](C)CO)C[C@H](C)[C@@H](CN(C)S(=O)(=O)c2cccs2)O3)cc1 | · | 13.2 | 104.3 | 11.9 | -9.5 | 3.9 | · | ·
Cc1cc(N2CC(C)OC(C)C2)nc2ccccc12 (configuration not stated) | -5.4 | 4.3 | 101.2 | 7.5 | 8.0 | 7.8 | · | ·
Cc1ccc(NC(=O)COC(=O)Cn2cnc3ccccc32)c(C)c1 | · | -3.1 | 96.1 | 6.8 | -13.5 | 12.3 | · | ·
CN(C)C(=O)c1ccc2c(c1[N+](=O)[O-])C(=O)c1ccccc1C2=O | -1.0 | 5.9 | 97.6 | 9.1 | 7.8 | 2.7 | · | ·
O=C(Nc1ccccc1C(F)(F)F)c1ncn[nH]1 | 59.2* | 0.4 | 102.0 | 9.8 | -7.3 | 4.5 | 56.8* | 1.1
O=C(NNC(=O)c1ccc(Br)s1)c1ccc(F)c(S(=O)(=O)N2CCOCC2)c1 | · | -3.6 | 100.5 | 4.0 | 2.5 | 0.9 | · | ·
Cc1ccc(-c2nnc(COC(=O)c3ccco3)o2)cc1 | 7.8 | 2.2 | 108.9 | 3.1 | 12.4 | 8.6 | · | ·
Cc1ccccc1SCC(=O)NCC1(N2CCCCC2)CCCCC1 | · | · | 110.7 | · | · | · | · | ·
Cc1ccc(C)c(N2CCN(C(=O)c3ccc(CS(=O)Cc4cccc(Cl)c4)o3)CC2)c1 (configuration not stated) | -9.9 | 11.3 | 103.8 | 3.9 | 1.1 | 3.4 | · | ·
Cc1cc(C(=O)OCC(=O)Nc2c(Cl)cccc2C(F)(F)F)c(C)o1 | · | 4.8 | 101.3 | 9.7 | 22.1 | -0.8 | · | ·
SMILES | PfM18AAP inh-1 | pPAFAH FP inh | Pemphigus Ab inh | PAFAH1B3 inh | PAFAH2 FP inh | PAFAH1B2 FP inh | PfM18AAP inh-2 | CTSL1 confirm
O=C(C1=NN[C@@H]2C(=O)N(Cc3ccccc3)C(=O)[C@H]12)c1ccc([N+](=O)[O-])cc1 | 41.6* | 3.1 | · | 10.4 | -3.0 | 5.9 | -3.4 | 8.2
O=C(COc1ccc(Br)cc1)NCC1COc2ccccc2O1 (configuration not stated) | · | 0.2 | 102.3 | 5.8 | 4.7 | 15.3 | · | ·
C[C@H](CO)N1C[C@H](C)[C@@H](CN(C)C(=O)Nc2ccc3c(c2)OCO3)Oc2c(NC(=O)Nc3ccc4c(c3)OCO4)cccc2C1=O | · | 7.9 | 99.7 | 11.2 | -1.1 | 0.3 | · | ·
O=C(CNC(=O)c1cccs1)OCC(=O)c1ccc([N+](=O)[O-])cc1 | 45.1* | -4.9 | 67.8 | 3.3 | 1.1 | 6.1 | -0.5 | -0.3
O=C1c2ccccc2NC(c2ccc(O)cc2)N1/N=C/c1ccc(O)cc1 (configuration not stated) | -6.0 | -1.0 | 92.5 | -4.8 | -0.9 | 1.0 | · | ·
c1ccc2sc(NN=C3CCCCCC3)nc2c1 | 33.4* | -2.1 | 99.7 | 12.4 | 1.3 | 4.5 | -35.3 | 0.2
Nc1nc2cc(Cl)c(Br)cc2o1 | · | · | 108.5 | 7.5 | 3.1 | 4.8 | · | ·
COc1c(Br)cc(/C=N/n2c(-c3ccccc3)n[nH]c2=S)c(O)c1Br | 45.0* | 21.6 | 115.2 | 3.8 | 16.1 | 3.9 | -9.1 | -3.0
CCOC(=O)C1CCN(C(=O)Cn2cnc3sc(C)c(S(=O)(=O)N4CCOCC4)c3c2=O)CC1 | 4.7 | 7.1 | · | 3.2 | -3.7 | 2.2 | · | ·
Cc1ccc(N(Cc2cc3ccc(C)cc3[nH]c2=O)S(=O)(=O)c2ccccc2)cc1 | -2.1 | 2.8 | 97.9 | 2.0 | 1.7 | 5.0 | · | ·
CCN(CC(=O)Nc1ccc2c(c1)OCCO2)C(=O)C(C)Oc1ccc(F)cc1 (configuration not stated) | · | · | 104.3 | 7.8 | -3.3 | 3.1 | · | ·
O=C1CCSc2c1ccc1ccccc21 | · | · | 93.0 | 12.3 | 8.5 | 2.2 | · | ·
C/C(=N\Nc1ncc(Cl)cc1Cl)c1ccccn1 | 38.2* | · | 112.2 | 3.1 | 4.3 | 5.0 | -11.3 | -8.7
O=C(Nn1cnnc1)c1cc2c(s1)CCCCC2 | 53.5* | 3.1 | 99.1 | 0.7 | -6.1 | 5.9 | 55.1* | 5.2
COc1ccc(N2CCN(CCCn3c(=S)[nH]c4ncccc4c3=O)CC2)cc1 | 44.9* | 1.1 | 99.7 | 6.2 | -0.8 | -3.7 | -37.5 | -9.5
COc1ccc(-c2nc(N/N=C(\C)c3ccc(O)cc3)c3ccccc3n2)cc1 | 63.1* | -3.3 | 94.6 | 9.2 | -4.0 | -4.3 | -62.1 | 3.3
